These results are taken from PubChem BioAssay.

“And” between values parts separate entries of the source, which are not always exact repeats. Equal entries are not always repeated. The source made the active and inactive calls.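 Rule for the calls, unless noted: active = compounds whose cell count with miR-34 switched on is under 0.7 times the count with it off; inactive = the rest.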

A short description of assay [1]: P. berghei load reduction in hepatocytes – cell-based, HepG2, luciferase luminescence, HepG2 viability, primary screen (AID 624349; in the data active = parasite load remaining mostly below about 12%, no sharp cut-off; inactive = mostly above about 10%;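 note: 100% = mean of DMSO negative control wells on the same plate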). The settings on record: P. berghei liver stage in HepG2, luciferase luminescence, concentration not given here; parasite load remaining: stronger effect = lower value; viability: measured here: HepG2 viability without parasites.
The nature of assay [2]: Wnt pathway potentiators raising nuclear beta-catenin – imaging, WNT3A-conditioned medium, mouse C2C12, NPC library, primary screen (AID 1117326; in the data active = nuclear beta-catenin stimulation mostly above about 4.2%, no sharp cut-off; inactive = mostly below about 10%). The settings on record: stronger effect = higher value.
Assay [3] can be described thus: stimulators of insulin release from INS-1E, primary screen, cell-based, 5 mM glucose, NPC library (AID 1117329;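 active = compound raises insulin release from rat beta cells at 5 mM glucose, no numeric limit stated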). Conditions: rat INS-1E insulin secretion, at 10 µM, stronger effect = higher value.
Assay [4] can be described thus: growth inhibition of GSK3B-pretreated HCT116 cells – cell-based, CellTiter-Glo, 0.2 to 20 µM (AID 1117336;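 active = compounds lowering colon cancer cell viability after pretreatment blocking the GSK3B kinase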). The settings on record: HCT116 viability after GSK3B inhibitor, at 20 µM, stronger effect = higher value.
Assay [5] in a line: inhibition of endothelial tube formation, primary screen, imaging, VEGF stimulated, CD31 staining, tube area, NPC library (AID 1117340;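 active = compound that reduces growth-factor-driven endothelial tube area in a mixed cell culture, no cutoff stated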). Conditions: VEGF-stimulated ADSC/ECFC co-culture, at 10 µM, stronger effect = higher value.
Assay [6] is described as follows: GLP1 release stimulators, primary, NCI-H716, NPC library (AID 1117341;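 active = compound raises GLP1 secretion from the human gut endocrine cells, with no numeric limit stated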). Conditions: NCI-H716 cells, at 10 µM, stronger effect = higher value.
Assay [7] can be described thus: HCT116 colon cancer cell growth inhibition, primary screen, CellTiter-Glo luminescence, NPC library (AID 1117342;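 active = compounds that lower survival of HCT116 colon cancer cells in the luminescence readout, no numeric limit stated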). Conditions: at 20 µM (top of the series).
Assay [8] can be described thus: reduced SW480 viability measured with CellTiter-Glo, NPC library, primary (AID 1117343;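 active = compounds that lower viability of the colon cancer cells in the luminescence readout, with no numeric limit stated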). Conditions: CellTiter-Glo luminescence; at 20 µM (top of the series).
Assay [9] is described as follows: NPC library primary testing for decreased DLD-1 cell viability via CellTiter-Glo (AID 1117346;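 active = compounds that lower survival of DLD-1 colon cancer cells in the luminescence readout, no cutoff given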). The settings on record: DLD-1 viability, CellTiter-Glo luminescence; at 20 µM (top of the series).
The subject of assay [10] is Aerobactin synthetase IucA (Klebsiella pneumoniae, hypervirulent). Kind of assay: biochemical IucA inhibition screen of LOPAC library by absorbance (AID 1346212; call rule not given here;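 note: 100% = no compound wells and 0% = no enzyme wells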). Conditions: IucA enzyme assay, absorbance (OD) readout; stronger effect = lower value;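 tested at 8 µM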.
Assay [11] can be described thus: viability loss with induced miR-34 in A549 – imaging, A549 dox-inducible miR-34, nuclei and caspase counts, primary screen (AID 1347080). The settings on record: A549 miR-34 inducible, Hoechst nuclei count, 48 h.
The nature of assay [12]: MELAS cybrid and Rieske KO viability enhancers – cell-based, MELAS cybrids, Rieske KO mouse fibroblasts, CellTiter-Glo, primary screen (AID 1508586;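 active = mean z-score across replicates of 1.96 or higher in either the MELAS or the Rieske mutant cell line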;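 note: z relative to plate mean and SD of compound and empty wells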). The settings on record: low glucose.
Assay [13] is described as follows: galactose survival enhancers in mitochondrial complex I cybrids – cell-based, galactose medium, ATP luminescence, primary screen (AID 1645843;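 active = z-score of at least 1.8 in each of two replicates, scored against plate mean and spread of sample wells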;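 note: positive z means more ATP and so rescue of galactose-driven cybrid death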). Conditions: complex I mutant cybrid cells, 72 h, stronger effect = higher value.
Assay [14] is described as follows: compounds altering circadian rhythm period length – cell-based, LOPAC library, luminescence reporter (AID 2774; call rule not given here;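 note: values are relative to mean of DMSO wells on each plate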). The settings on record: circadian reporter cells, at 7 µM, actives lie on both sides.
Assay [15] concerns Hepatitis C virus NS3 helicase. The experiment in a line: blockers of NS3h binding to ssDNA – biochemical, fluorescence polarization, LOPAC1280 library, primary screen (AID 687035; in the data active = inhibition above about 37%). The settings on record: Purified HCV NS3 helicase, Cy5-dT15 ssDNA binding fluorescence polarization; stronger effect = higher value; concentration not given here.
Assay [16] in a line: EMT-state selective cytotoxicity in co-culture – imaging, PC-3E GFP, TEM4-18 mCherry, primary screen (AID 1345086;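 active = compounds killing one labelled cell type while sparing the other, by normalised counts and ratio limits, not self-fluorescent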;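 note: cells exposed to compound for 72 h before imaging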;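 for red/green cell ratio (normalised): normalised mesenchymal count divided by normalised epithelial count so high means epithelial killing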). The settings on record: PC-3E GFP / TEM4-18 mCherry co-culture, imaging cell counts, at 1 µM.
Assay [17] has as its target NAD(+) hydrolase SARM1 (Homo sapiens) (UniProt Q6SZW1). Kind of assay: blocking NAD cleavage by SARM1 SAM-TIR – cell lysate, NAD-Glo luminescence (AID 1508614;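 active = compound whose remaining NAD level is above about 45 nM, limit read from the data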;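 note: higher remaining NAD means stronger inhibition of SARM1 NADase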). Conditions: SAM-TIR HEK293T lysate NADase, at 1 µM, stronger effect = higher value.
Setting [18] is: measured here: relative caspase fold change +Dox/-Dox.
[19] abbreviates: measured here: total cells with miR-34 induction, stronger effect = lower value.
Setting [20] is: measured here: total cells without miR-34 induction.
The mark [21] stands for this setting: MELAS cybrid survival, CellTiter-Glo 48 h, stronger effect = higher value.
[22] abbreviates: Rieske KO mouse fibroblast survival, CellTiter-Glo 72 h.

Chain of NAD(+) hydrolase SARM1 (Homo sapiens) (Q6SZW1 whole entry, looked up): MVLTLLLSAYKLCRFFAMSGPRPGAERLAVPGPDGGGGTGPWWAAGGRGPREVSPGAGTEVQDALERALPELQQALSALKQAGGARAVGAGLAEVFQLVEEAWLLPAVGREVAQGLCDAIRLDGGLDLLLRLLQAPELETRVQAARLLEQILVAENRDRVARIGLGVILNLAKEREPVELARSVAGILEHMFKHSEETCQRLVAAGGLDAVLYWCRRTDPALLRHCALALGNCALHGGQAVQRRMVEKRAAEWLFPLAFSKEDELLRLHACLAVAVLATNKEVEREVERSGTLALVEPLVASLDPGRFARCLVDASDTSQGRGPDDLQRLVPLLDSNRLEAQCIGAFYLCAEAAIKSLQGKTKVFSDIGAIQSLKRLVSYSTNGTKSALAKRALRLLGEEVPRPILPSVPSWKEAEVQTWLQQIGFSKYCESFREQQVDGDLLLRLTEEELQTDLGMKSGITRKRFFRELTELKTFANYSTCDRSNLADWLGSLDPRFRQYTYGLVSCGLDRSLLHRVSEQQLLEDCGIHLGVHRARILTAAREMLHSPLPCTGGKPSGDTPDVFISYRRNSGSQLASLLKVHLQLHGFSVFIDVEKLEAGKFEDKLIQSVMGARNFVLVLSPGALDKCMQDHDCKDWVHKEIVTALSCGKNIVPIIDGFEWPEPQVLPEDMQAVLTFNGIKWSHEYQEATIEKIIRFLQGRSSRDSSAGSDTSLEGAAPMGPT

On to `CN1C[C@@H](NS(=O)(=O)N(C)C)C[C@@H]2c3cccc4c3c(cn4C)C[C@H]21`, for which the parasite load remaining in assay [1] is 32.6% (inactive). Besides, the viability in [1] worked out at 102%. For the same molecule, the nuclear beta-catenin stimulation in assay [2] (at 10 µM) was 0.4% (inactive); in assay [2] (stimulation, at 2 µM), 1.4%. Also, in assay [3], the insulin secretion stimulation is 3.7% (inactive). In addition, in assay [4], the viability decrease was 9.6% (inactive). Besides, in [5], the tube area decrease is -8.8% (inactive). In addition, the GLP1 secretion stimulation in assay [6] is 4.1% (inactive). The inhibition of viability in assay [7] was 36.4% (inactive). The values for the viability decrease (inhibition) in assay [8] and in [9] were 48% (inactive) and 9% (inactive), respectively. Moreover, the remaining activity in assay [10] is 113% (inactive). Also, the fold change was 0.878 (inactive) in [11] (stronger effect = lower value) and 1.21 in [11] (setting [18]). For the same molecule, the cell count in assay [11] (setting [19]) was 9040; in assay [11] (setting [20]), 10300. Further, the z-score is 0.531 (inactive) in [12] (setting [21]), 0.143 in assay [12] (setting [22]) and 0.405 (inactive) in [13].

In the case of `COc1ccc(C(=O)c2c(C)n(CCN3CCOCC3)c3ccccc23)cc1`, the parasite load remaining in assay [1] is 50.5% (inactive). Also, in assay [1], the viability is 159%. In addition, the nuclear beta-catenin stimulation is 1.2% (inactive) in assay [2] (at 10 µM) and 0.9% in assay [2] (stimulation, at 2 µM). Besides, the insulin secretion stimulation in [3] is -0.5% (inactive). Also, in assay [4], the viability decrease was 75% (active). The tube area decrease in assay [5] was 8.1% (inactive). Further, the GLP1 secretion stimulation in assay [6] was 1.7% (inactive). In addition, the inhibition of viability in assay [7] was 54% (active). Further, the viability decrease (inhibition) in assay [8] was 65% (active); in assay [9] it was 39.5% (inactive). For the same molecule, the fold change in [11] (stronger effect = lower value) was 0.898 (inactive); in assay [11] (setting [18]), 1.25. Moreover, the cell count in [11] (setting [19]) amounted to 9440; in [11] (setting [20]) it was 10500. Also, the z-score in [12] (setting [21]) is 0.332 (inactive); in assay [12] (setting [22]), 0.082; in assay [13], 0.375 (inactive).

In the case of `Cc1ccc(S(=O)(=O)N[C@@H](CCCCN)C(=O)CCl)cc1`, in assay [14], the period change is 0 h (inactive). Besides, the inhibition in assay [15] is -3% (inactive). Besides, the nuclear beta-catenin stimulation is 2.3% (inactive) in assay [2] (at 10 µM) and 0% in assay [2] (stimulation, at 2 µM). For the same molecule, the insulin secretion stimulation in assay [3] was 0.9% (inactive). Further, the viability decrease in assay [4] is -9.5% (inactive). In [5], the tube area decrease was 13% (inactive). The GLP1 secretion stimulation in [6] is -1.9% (inactive). The inhibition of viability in assay [7] is -8.6% (inactive). Also, the viability decrease (inhibition) was 12.5% (inactive) in assay [8] and -7% (inactive) in assay [9]. In addition, in assay [10], the remaining activity was 114% (inactive). Moreover, the fold change in assay [11] (stronger effect = lower value) was 0.989 (inactive) and 0.965 (inactive); in [11] (setting [18]), 1.42 and 1.58. Also, the cell count in [11] (setting [19]) is 9040 and 5750; in assay [11] (setting [20]) it was 9130 and 5960. For the same molecule, in assay [13], the z-score was -0.59 (inactive).

Consider `CNCC(=O)c1ccc(O)c(O)c1`, for which the nuclear beta-catenin stimulation is -2.8% (inactive) in assay [2] (at 10 µM) and -1.5% in assay [2] (stimulation, at 2 µM). Further, the insulin secretion stimulation in assay [3] was -0.7% (inactive). Moreover, the viability decrease in assay [4] is 44.4% (inactive). Also, the tube area decrease in assay [5] is -23.7% (inactive). Besides, in assay [6], the GLP1 secretion stimulation is -4.7% (inactive). In addition, in [7], the inhibition of viability is 20.7% (inactive). Also, the viability decrease (inhibition) in assay [8] is 24.3% (inactive); in assay [9] it was 19.2% (inactive). Further, the red/green cell ratio (normalised) in [16] (actives lie on both sides, counts scaled to control wells, 1 = unselective) was 1.24 (inactive). Besides, the results for the normalised cell number in [16] (measured here: epithelial PC-3E GFP cell survival) and in assay [16] (measured here: mesenchymal TEM4-18 mCherry cell survival) were 1.18 and 1.47, respectively. The fold change was 0.925 (inactive) and 0.971 (inactive) in [11] (stronger effect = lower value); 0.648 and 0.466 in assay [11] (setting [18]). For the same molecule, the cell count was 6760 and 7680 in assay [11] (setting [19]); 7310 and 7920 in assay [11] (setting [20]). The z-score was -0.0398 (inactive) in assay [12] (setting [21]) and -0.269 in assay [12] (setting [22]). Besides, the remaining NAD in assay [17] was 10 nM (inactive).
